EPAC1 antag = EPAC1 (human) antagonism | O95398 | EPAC1 GEF assay, Rap1b-BODIPY-GDP exchange fluorescence | Potency, µM (highest dose often 115 µM), without a hit: top-dose activity change, negative = inhibition, actives largely listed as inhibitors | hit rate 0.14% among 360,000;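 further: plate controls were vehicle for no effect and positive control for full effect; nearly all actives have a fitted effect of over 50% in size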
EPAC2 agonist = agonists of human EPAC2 (RAPGEF4). EPAC2 activation, biochemical qHTS; response scale: 100% = 6.5 mM cAMP response. Potency, µM (titrated, usually from 154 µM), without a hit: top-dose activation, most hits filed as activators. hit rate 0.079% among 360,000. AID 720711; further: nearly all actives have a fitted effect of over 50% in size
Target sequence (Q8WZA2 whole entry, looked up): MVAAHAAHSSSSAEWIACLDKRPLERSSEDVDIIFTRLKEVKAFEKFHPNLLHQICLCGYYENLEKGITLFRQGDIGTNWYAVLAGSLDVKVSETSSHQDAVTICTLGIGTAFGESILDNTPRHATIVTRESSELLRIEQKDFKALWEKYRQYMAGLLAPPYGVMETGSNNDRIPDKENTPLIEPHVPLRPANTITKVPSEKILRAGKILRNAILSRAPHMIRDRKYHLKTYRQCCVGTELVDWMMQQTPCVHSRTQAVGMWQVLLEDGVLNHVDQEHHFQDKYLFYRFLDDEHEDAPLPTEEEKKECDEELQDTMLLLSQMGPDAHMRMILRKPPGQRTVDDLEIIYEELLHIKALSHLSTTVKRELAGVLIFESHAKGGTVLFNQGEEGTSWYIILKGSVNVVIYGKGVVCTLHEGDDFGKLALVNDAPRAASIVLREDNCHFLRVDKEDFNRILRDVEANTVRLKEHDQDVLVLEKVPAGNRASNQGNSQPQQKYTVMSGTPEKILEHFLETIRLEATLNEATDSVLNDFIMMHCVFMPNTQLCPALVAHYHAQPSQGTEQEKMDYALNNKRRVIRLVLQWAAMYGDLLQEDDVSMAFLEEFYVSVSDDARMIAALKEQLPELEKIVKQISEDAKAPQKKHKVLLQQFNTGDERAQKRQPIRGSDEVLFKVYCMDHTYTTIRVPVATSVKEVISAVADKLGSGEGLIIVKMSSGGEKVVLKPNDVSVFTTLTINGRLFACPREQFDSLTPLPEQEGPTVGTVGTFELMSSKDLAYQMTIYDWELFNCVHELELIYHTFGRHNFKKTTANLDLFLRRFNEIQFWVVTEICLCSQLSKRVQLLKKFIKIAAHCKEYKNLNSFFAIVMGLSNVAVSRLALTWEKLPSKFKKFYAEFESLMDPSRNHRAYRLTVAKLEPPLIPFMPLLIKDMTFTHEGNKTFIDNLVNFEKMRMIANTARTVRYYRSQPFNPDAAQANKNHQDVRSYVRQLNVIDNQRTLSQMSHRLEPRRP
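Each well held 100 nM EPAC2, 250 nM RAP1B-BODIPY-GDP and 50 uM GDP. Fluorescence, read at 5-min intervals to 30 min, was referenced to a 6.5 mM cAMP positive control.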
EPAC2 antag = blocks human EPAC2 exchange factor. hit rate 0.18% among 360,000. AID 720708. EPAC2 GEF exchange of Rap1B-BODIPY-GDP, fluorescence. Q8WZA2. Potency, µM (top dose mostly 114 µM), for inactives: top-dose activity, negative = inhibition, hits mostly inhibitors; further: on the % scale 0 is the no-effect control and ±100 the full control effect; nearly all actives have a fitted effect of over 45% in size
EPAC1 ag = EPAC1 (human) agonism; O95398; EPAC1 agonist qHTS, biochemical assay; response scale: 100% = response to 6.5 mM cAMP; Potency, µM (titrated, usually from 154 µM), for the others: top-dose activation, most hits filed as activators; hit rate 0.073% among 360,000; further: nearly all actives have a fitted effect of over 60% in size
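Nucleotide exchange by EPAC1 (100 nM) on Rap1B–BODIPY-GDP (250 nM) in the presence of 50 uM GDP is tracked fluorescently at 480/540 nm over 30 min. Signals are normalized to a 6.5 mM cAMP control.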
Numbers without * were called inactive; i = inactive; ? = inconclusive; [ ] = dose if it differs, or a comment. Sampled rows, rich in hits. Any-hit rate of the full collection: about 0.39%. The call rests on the fitted dose curve; in most records, active means well fitted curve in the direction sought with a large enough effect; inconclusive means small, poorly fitted or top-dose-only effect, or another doubt; inactive means no such curve, though single readings can be large; an effect the other way counts as inactive or inconclusive. Potency means the concentration at half of the fitted maximal effect.

SMILES	EPAC1 antag	EPAC2 agonist	EPAC2 antag	EPAC1 ag
O=C1c2ccccc2-c2onc3ccc(NCc4ccco4)c1c23	102.1%	?	252.2%	?
Cc1ccc(C(=O)c2coc3ccc(O)c(Cl)c23)cc1	20µM*	20.4%	?	3.6%
COc1cccc(NC(=O)c2csc3c2CCCC3)c1	155.4%	12.5%	-8.7%	100µM*
Cc1cccc(N2C(=O)c3cccc4c(N(C)CCO)ccc(c34)C2=O)c1	49.2%	100µM*	72.4%	112µM*
COc1ccc(NC(=O)C2(C)CCN2Cc2ccccc2Cl)cc1OC (centres undefined)	-24.9%	17.9%	-11.0%	13.0%
CCOC(=O)[C@]12Cc3c(cc(OC)c(OC)c3OC)[C@H]1N(Cc1ccccc1)C(=O)c1cc(OC)ccc12	-16.4%	-10.8%	3.6%	-3.2%
COc1ccc(OC)c(NC(=O)Nc2nc(C(N)c3ccccc3Cl)cs2)c1 (centres undefined)	-27.3%	13.2%	-15.8%	6.8%
Cc1cc2ccccn2c1C(=O)c1ccccc1F	-9.9%	12.4%	44.7µM*	5.3%
COc1ccc(NC(=O)C2(C)Cc3c(-c4cccc(C(F)(F)F)c4)ccnc3O2)cc1OC (centres undefined)	-5.9%	8.8%	?	-19.8%
O=C(O)CSc1cc(NS(=O)(=O)c2ccc(Cl)cc2)c2ccccc2c1O	?	?	79.4µM*	27.8%
CCOC(=O)C1=C(C)OC2(O)c3ccccc3C(=O)C12O (centres undefined)	?	?	-27.3%	1.3%
CCOC(=O)c1sc2nc3c(SCC(=O)O)cc(C(=O)c4cc(F)ccc4O)cn3c(=O)c2c1C	8.91µM*	12.6%	?	89.1µM*
CCN(CC)C1CCN(Cc2c(C(=O)N3CCCCCCC3)nc3ccc(Cl)cn23)C1 (centres undefined)	3.6%	-1.4%	-0.4%	1.1%
COc1ccc(-c2csc(C(C)(O)c3cccc(F)c3)n2)cn1 (centres undefined)	-10.1%	14.2%	-14.7%	-12.0%
NC1=C(Br)C(=O)c2ncccc2C1=O	?	13.3%	?	-1.3%
O=C(O)c1ccc(NC2=C/C(=N/S(=O)(=O)c3ccccc3)c3ccccc3C2=O)cc1	?	2.3%	?	-0.5%
O=C1NNC(c2ccccc2)=N/C1=C\c1ccccc1Cl	39.8µM*	26.2%	?	2.0%
CCN1C(=O)c2cccc3c(Cl)ccc(c23)C1=O	-17.4%	4.5%	-0.2%	15.1%
CCc1ccc2c(c1)NC(=O)C2(C)Cc1ccc(F)cc1 (centres undefined)	-8.0%	-4.2%	44.7µM*	-17.1%
CCCC1NC(=O)c2cc3ccccc3cc2-n2c1nc1cc(F)ccc1c2=O (centres undefined)	-5.5%	17.3%	-19.2%	-11.3%
COc1ccc(NC(=O)C(c2ccncc2)n2c(=O)c(-c3ccccc3)nc3ccccc32)cc1 (centres undefined)	-2.5%	4.4%	-13.0%	5.2%
CC1(C)N([O-])c2cc([N+](=O)[O-])ccc2[N+]1=O	70.8µM*	8.4%	?	0.8%
COc1ccccc1C1SCCN1S(C)(=O)=O (centres undefined)	-1.6%	7.94µM*	0.3%	-2.5%
CCOc1cccc(-c2cnc3cccnn23)c1	1.1%	-2.3%	-25.8%	0.5%
O=C(Nc1ccc(F)cc1)C(c1cc2ccccc2o1)N1CCN(c2ccncc2)CC1 (centres undefined)	2.1%	1.2%	-7.3%	-5.3%
SMILES	EPAC1 antag	EPAC2 agonist	EPAC2 antag	EPAC1 ag
Cc1ccc2nc(-c3ccc(C#N)cc3)c(Cc3ccccc3C(F)(F)F)n2c1	-24.1%	-3.6%	-4.9%	-14.9%
NC(CCc1ccccc1)c1csc(Nc2nncc3ccccc23)n1 (centres undefined)	-10.7%	6.9%	10.0%	5.3%
O=C(Nc1ccc(N2CCOCC2)cc1)c1cccc2c(Br)cccc12	1.3%	7.3%	5.3%	8.1%
COc1ccc(C(CC(=O)N2CCCC2)c2c(OC)cc(OC)c3c(-c4ccccc4)cc(=O)oc23)cc1 (centres undefined)	?	9.1%	?	8.1%
CCCn1nc([N+](=O)[O-])c(C(C#N)c2nc3ccccc3o2)c(Cl)c1=O (centres undefined)	-16.9%	-28.2%	56.2µM*	-10.2%
Nc1ccc(-c2c3ccc(=O)cc-3oc3cc(O)ccc23)cc1C(=O)O	i	100µM*	i	100µM*
O/C=c1\ccc2cccc3nc(C(F)(F)F)nc1c23	18.2%	?	82.1%	89.1µM*
O=C(c1ccco1)N(CCC(c1ccccc1)c1ccco1)Cc1ccco1 (centres undefined)	?	-2.4%	-14.7%	7.5%
Cc1c(CCC(=O)O)c(=O)oc2c(C)c3occ(-c4ccc(Cl)cc4)c3cc12	39.8µM*	?	-13.8%	?

Screening results deposited in PubChem BioAssay by National Center for Advancing Translational Sciences (NCATS).
